# Compound activity: PubChem BioAssay, The Scripps Research Institute Molecular Screening Center
# TbREL1 inh: TbREL1 inhibition, primary screen; TbREL1 RNA ligation, FRET fluorescence; inhibition, % at 9.66 µM; 0.49% of 89,000 active; AID 1117264;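 active means inhibition above the mean inhibition across all screened compounds plus 3 SD, cut at about 11% in these data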
# Target sequence (P86926 whole entry, looked up): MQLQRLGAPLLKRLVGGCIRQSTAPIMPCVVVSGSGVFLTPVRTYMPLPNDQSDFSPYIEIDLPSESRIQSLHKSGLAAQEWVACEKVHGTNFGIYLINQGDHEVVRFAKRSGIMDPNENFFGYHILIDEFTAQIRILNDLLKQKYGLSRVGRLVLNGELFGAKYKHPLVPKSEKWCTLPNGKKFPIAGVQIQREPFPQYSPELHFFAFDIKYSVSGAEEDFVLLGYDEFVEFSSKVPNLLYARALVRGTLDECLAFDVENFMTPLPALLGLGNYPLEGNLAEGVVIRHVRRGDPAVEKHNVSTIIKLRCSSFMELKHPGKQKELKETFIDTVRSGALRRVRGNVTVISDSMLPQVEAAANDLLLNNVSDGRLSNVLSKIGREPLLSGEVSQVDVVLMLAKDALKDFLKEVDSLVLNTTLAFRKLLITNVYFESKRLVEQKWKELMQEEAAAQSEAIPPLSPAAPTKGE
# TbREL1 confirm: TbREL1 inhibition, confirmation | AID 1117282 | shares compounds with TbREL1 inh | 37% of 390 active | inhibition, % at 9.66 µM | TbREL1 RNA ligation, FRET fluorescence;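 active means mean inhibition across replicates above a set limit taken from the earlier primary screen, cut at about 11% in these data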
# Numbers stand for hits; . = inactive. The entries come from a sample that favours hits as a whole.
SMILES,TbREL1 inh,others
Brc1csc(N2CCNCC2)n1,.,
COc1ccc(/C=N/N=C(/N)N[N+](=O)[O-])c(OC)c1,.,
CN1C(=O)[C@@]23C[C@]4(c5c[nH]c6ccccc56)c5ccccc5N(S(=O)(=O)c5ccccc5)[C@@H]4N2C(=O)[C@@H]1SS3,.,
N/C(=N\N=C/c1ccc(-c2ccc(O)c(C(=O)O)c2)o1)N[N+](=O)[O-],48.6,TbREL1 confirm=16.9
Cc1cccc(C)c1-n1nnnc1C(c1ccccc1OC(F)(F)F)N1CCC(n2c(=O)[nH]c3ccccc32)CC1 (configuration not stated),.,
Cn1cc(P(=S)(c2ccccc2)c2ccccc2)c2ccccc21,.,
Cc1cc(O)c2c(c1)C(=O)[C@@]13C(=C2O)C(=O)[C@H]2C(O)[C@@H]1[C@H]1C(O)[C@@H]3C(=O)C3=C(O)c4c(O)cc(C)cc4C(=O)[C@@]312 (some centres not stated),32.3,TbREL1 confirm=62.9
Cc1ccccc1-c1ccc2c(c1)CNCc1cnnn1-2,.,
C[C@@H]1COc2cc(N3CCN(C)CC3)ccc2S(=O)(=O)N1,.,
CC(C)(C)Cc1nnc(NC(=O)COc2ccc(Cl)cc2Cl)o1,.,
C=CCCC(NC(=O)OCc1ccccc1)P(=O)(Oc1ccccc1)Oc1ccccc1 (configuration not stated),.,
Cc1cc(N2CCNC[C@H]2C)ccc1N1CCN[C@@H](C)C1,.,
N#CCCn1cc(C(=O)Nc2ccc(F)cc2)c(-c2ccc([N+](=O)[O-])cc2)n1,11,TbREL1 confirm=.
CC(C)(C)C(=O)N1Cc2cc(-c3cccc(F)c3)ccc2-n2nncc2C1,.,
Cc1cc(N2CCNC[C@@H]2C)ccc1N1CCN[C@@H](C)C1,.,
